Test results from PubChem BioAssay (NCATS).
Where “and” joins values, the source holds several entries; their conditions need not be identical. Equal values may be shown once. Inconclusive results are not listed. Some compounds were tested as several samples or in several runs, with calls that do not always agree. Calls of active or inactive are those of the source. Unless noted, the call rests on the fitted dose curve; in most records, active means well fitted curve in the direction sought with a large enough effect; inconclusive means small, poorly fitted or top-dose-only effect, or another doubt; inactive means no such curve, though single readings can be large; an effect the other way counts as inactive or inconclusive.

Legend:
[1] = biological target: Cytochrome P450 1A2 (Homo sapiens) (UniProt P05177); assay: p450-cyp1a2 (AID 410; calls by dose curve; further: potency means the concentration at half of the fitted maximal effect); settings: recombinant CYP1A2, luciferin-ME demethylation, luminescence; series mostly up to 57 µM
Cytochrome P450 1A2 (Homo sapiens), sequence (P05177 whole entry, looked up): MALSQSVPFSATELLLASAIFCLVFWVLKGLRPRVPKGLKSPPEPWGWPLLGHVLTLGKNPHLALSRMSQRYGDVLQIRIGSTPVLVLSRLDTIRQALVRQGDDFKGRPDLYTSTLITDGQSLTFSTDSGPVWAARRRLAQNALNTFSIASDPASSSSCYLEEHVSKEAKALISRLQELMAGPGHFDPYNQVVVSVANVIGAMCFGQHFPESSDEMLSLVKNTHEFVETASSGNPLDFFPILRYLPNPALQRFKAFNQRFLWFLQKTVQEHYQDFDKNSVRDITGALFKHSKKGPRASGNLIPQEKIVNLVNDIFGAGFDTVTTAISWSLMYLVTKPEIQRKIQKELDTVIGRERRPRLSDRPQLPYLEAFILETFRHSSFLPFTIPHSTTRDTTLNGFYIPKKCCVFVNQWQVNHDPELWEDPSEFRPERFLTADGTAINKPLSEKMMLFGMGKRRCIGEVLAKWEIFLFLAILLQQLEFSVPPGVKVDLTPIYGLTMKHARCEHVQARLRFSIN
Outline: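 O-Demethylation of luciferin 6' methyl ether by human CYP1A2 is monitored as luciferase luminescence. Substrate sits at Km (100uM); enzyme is 20nM. Values are scaled to 57 uM furafylline as maximal inhibition.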

[2] = biological target: Glucocorticoid receptor (Homo sapiens) (UniProt P04150); assay: GR-EFC Redistribution (AID 451; calls by dose curve; further: potency means the concentration at half of the fitted maximal effect); settings: CHO-K1 GR-EFC translocation, beta-gal luminescence, 2 h
Glucocorticoid receptor (Homo sapiens), sequence (P04150 whole entry, looked up, the tested form may be a part): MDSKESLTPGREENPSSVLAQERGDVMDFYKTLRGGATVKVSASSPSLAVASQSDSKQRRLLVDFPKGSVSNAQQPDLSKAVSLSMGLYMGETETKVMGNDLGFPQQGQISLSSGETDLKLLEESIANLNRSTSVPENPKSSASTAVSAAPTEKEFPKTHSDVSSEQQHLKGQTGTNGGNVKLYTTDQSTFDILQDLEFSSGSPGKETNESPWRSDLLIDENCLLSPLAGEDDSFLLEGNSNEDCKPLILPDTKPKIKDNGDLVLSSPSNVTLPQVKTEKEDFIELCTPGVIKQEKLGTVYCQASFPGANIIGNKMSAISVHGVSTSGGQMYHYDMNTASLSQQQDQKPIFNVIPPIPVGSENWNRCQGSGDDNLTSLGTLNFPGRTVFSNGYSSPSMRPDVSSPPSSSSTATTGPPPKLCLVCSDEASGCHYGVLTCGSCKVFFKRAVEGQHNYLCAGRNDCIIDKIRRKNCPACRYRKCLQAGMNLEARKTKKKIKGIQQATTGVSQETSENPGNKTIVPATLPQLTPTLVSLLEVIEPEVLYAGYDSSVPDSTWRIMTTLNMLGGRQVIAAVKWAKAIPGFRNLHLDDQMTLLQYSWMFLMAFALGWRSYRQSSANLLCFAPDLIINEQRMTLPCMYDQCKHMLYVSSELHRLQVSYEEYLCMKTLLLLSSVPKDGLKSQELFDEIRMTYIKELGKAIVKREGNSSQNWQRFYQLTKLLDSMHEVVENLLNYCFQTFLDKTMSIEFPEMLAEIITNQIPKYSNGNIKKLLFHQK
Outline: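 CHO-K1 cells expressing nuclear EA and GR-ED fragments of b-gal; compounds titrated up to 46 uM final, 2 h at 37 C. GR nuclear translocation read as complemented b-gal luminescence after 1 h RT detection.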

[3] = biological target: Mitogen-activated protein kinase 10 (Mus musculus) (UniProt Q61831); assay: JNK3 AlphaScreen Assay (AID 530; active means well fitted curve in either direction with a large enough effect, not every such curve was filed as active;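 further: kinase came from lysate of stimulated human HepG2 cells; signal reports phosphorylation of biotinylated GST-cJun 1-79 at Ser73 with 10 µM ATP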); settings: JNK3 lysate, c-Jun phosphorylation; series mostly up to 57.1 µM
Outline: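 Activity was read by AlphaScreen after JNK3-containing HepG2 lysate (cytokine pre-activated) phosphorylated biotinylated GST-cJun with 10 uM ATP at room temperature. Phospho-Ser73 cJun antibody with Protein-A acceptor beads provided detection.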

[4] = biological target: 3',5'-cyclic-AMP phosphodiesterase 4B (Homo sapiens) (UniProt Q07343); assay: qHTS Assay for Inhibitors of PDE-IV (AID 607; active means well fitted activation curve with a large enough effect in the main read-out, with a control signal flat, not every such curve was filed as active); settings: HEK293 ACTOne CNG channel cells, membrane potential fluorescence; series mostly up to 22.9 µM
3',5'-cyclic-AMP phosphodiesterase 4B (Homo sapiens), sequence (Q07343 whole entry, looked up): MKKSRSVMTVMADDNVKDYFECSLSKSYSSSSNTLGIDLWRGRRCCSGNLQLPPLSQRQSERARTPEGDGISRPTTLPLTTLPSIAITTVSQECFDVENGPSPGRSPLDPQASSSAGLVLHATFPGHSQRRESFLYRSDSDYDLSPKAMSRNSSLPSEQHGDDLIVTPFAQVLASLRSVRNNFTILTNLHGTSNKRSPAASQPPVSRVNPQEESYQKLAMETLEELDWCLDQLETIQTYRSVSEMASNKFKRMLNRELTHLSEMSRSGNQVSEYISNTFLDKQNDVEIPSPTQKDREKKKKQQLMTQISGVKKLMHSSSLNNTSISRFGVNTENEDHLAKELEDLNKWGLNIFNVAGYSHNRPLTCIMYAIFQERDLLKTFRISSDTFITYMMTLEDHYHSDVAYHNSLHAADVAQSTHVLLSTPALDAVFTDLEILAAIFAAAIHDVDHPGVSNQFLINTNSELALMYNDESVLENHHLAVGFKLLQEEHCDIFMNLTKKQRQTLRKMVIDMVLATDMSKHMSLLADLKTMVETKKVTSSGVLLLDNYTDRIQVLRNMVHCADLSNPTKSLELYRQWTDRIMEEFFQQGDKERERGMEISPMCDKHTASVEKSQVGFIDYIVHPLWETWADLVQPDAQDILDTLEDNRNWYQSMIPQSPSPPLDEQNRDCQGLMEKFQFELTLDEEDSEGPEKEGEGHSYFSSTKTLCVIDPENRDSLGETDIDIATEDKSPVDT
Outline: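 Live HEK293 cells with a modified cyclic nucleotide-gated (CNG) channel report intracellular cAMP via membrane-potential dye fluorescence (ex 535/em 590 nm). Endogenous PDE-IV was targeted. Compounds were tested at up to 22.9 uM final; RO 20-1724 100 uM served as control.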

[5] = biological target: Guanine nucleotide-binding protein G(i) subunit alpha-1 (Homo sapiens) (UniProt P63096); assay: qHTS Assay for Inhibitors of RGS12 GoLoco Motif Activity (Green Fluorophore) (AID 879); settings: Galphai1/FITC-RGS12 GoLoco peptide, fluorescence polarization; series mostly up to 57.1 µM;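 further: negative values mean loss of peptide binding seen as reduced polarization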
Guanine nucleotide-binding protein G(i) subunit alpha-1 (Homo sapiens), sequence (P63096 whole entry, looked up): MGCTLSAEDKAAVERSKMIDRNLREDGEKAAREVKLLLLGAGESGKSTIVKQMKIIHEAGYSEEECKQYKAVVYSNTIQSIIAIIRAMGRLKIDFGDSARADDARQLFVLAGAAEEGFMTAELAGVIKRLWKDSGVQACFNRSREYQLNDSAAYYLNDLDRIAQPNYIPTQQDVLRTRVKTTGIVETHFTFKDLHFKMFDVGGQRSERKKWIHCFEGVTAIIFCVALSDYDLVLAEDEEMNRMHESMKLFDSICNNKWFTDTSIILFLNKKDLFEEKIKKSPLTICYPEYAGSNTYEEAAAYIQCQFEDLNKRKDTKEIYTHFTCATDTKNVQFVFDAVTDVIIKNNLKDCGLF
Outline: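 A drop in FITC polarization marked displacement of the FITC-tagged RGS12 GoLoco peptide (10 nM) from Gαi1 (50 nM). Compounds were incubated 10 min at room temperature in Tris pH 7.5 buffer containing 150 mM NaCl, 0.1 mM GDP and 0.05% NP40; unlabeled peptide titration served as control.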

[6] = biological target: Cytochrome P450 2D6 (Homo sapiens) (UniProt P10635); assay: qHTS Assay for Inhibitors and Substrates of Cytochrome P450 2D6 (AID 891); settings: recombinant CYP2D6, luciferin-ME EGE luminescence; series mostly up to 57.1 µM; further: potency means the concentration at half of the fitted maximal effect; nearly all actives have a fitted effect of over 60% in size
Cytochrome P450 2D6 (Homo sapiens), sequence (P10635 whole entry, looked up): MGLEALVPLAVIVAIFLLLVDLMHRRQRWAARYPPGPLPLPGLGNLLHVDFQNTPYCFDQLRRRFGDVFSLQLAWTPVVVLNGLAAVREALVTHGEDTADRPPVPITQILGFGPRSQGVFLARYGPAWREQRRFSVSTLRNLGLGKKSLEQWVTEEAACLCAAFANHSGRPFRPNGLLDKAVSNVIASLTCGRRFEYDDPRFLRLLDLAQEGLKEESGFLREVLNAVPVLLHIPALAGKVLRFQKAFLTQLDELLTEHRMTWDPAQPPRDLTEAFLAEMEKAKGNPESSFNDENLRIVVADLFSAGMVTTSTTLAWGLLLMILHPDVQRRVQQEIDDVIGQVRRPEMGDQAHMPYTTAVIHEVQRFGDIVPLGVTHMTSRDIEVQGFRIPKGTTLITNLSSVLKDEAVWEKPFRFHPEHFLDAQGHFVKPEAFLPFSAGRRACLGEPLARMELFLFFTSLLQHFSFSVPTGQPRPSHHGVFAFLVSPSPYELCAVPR
Outline: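 Luminescent read-out of luciferin formed by 5 nM human CYP2D6 demethylating 30 uM Luciferin-ME EGE (Km level) over 60 min at room temperature after NADPH regeneration addition. Data normalized to full inhibition by 1.43 uM quinidine.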

[7] = qHTS Assay for Identification of Small Molecule Antagonists for NFkB Signaling Pathway (AID 895; active means well fitted inhibition curve with a large enough effect in the signal ratio, with a control signal flat, not every such curve was filed as active; the % refers to the signal ratio); settings: NFkB beta-lactamase reporter cells, FRET ratio 460/530; series mostly up to 38.3 µM
Outline: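 ME-180 NFkB-bla cells (beta-lactamase under NFkB response element), plated overnight, treated with compound then 10 pM TNF alpha (about EC50) for 5 hrs at 37 C. LiveBLAzer FRET read at 460/530 nm emission, 405 nm excitation.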

[8] = biological target: Muscarinic acetylcholine receptor M1 (Rattus norvegicus) (UniProt P08482); assay: qHTS Assay for Antagonists of Acetylcholine Muscarinic M1 Receptor: Kinetic Measurement of Intracellular Calcium Response (AID 943); settings: M1-expressing cells, kinetic intracellular calcium fluorescence; series mostly up to 35.3 µM; further: potency means the concentration at half of the fitted maximal effect; nearly all actives have a fitted effect of over 75% in size
Muscarinic acetylcholine receptor M1 (Rattus norvegicus), sequence (P08482 whole entry, looked up): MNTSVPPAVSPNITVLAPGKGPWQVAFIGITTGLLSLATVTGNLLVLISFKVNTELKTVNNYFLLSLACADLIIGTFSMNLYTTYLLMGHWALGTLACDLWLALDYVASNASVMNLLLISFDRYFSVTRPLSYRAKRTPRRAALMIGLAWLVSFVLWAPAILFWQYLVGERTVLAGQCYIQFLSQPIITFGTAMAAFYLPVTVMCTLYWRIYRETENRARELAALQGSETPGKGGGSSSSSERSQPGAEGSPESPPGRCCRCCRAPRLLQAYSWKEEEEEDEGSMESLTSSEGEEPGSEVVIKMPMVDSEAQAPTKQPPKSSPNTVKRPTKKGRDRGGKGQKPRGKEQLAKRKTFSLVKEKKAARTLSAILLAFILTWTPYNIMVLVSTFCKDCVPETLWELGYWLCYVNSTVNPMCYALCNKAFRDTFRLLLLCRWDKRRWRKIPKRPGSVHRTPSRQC
Outline: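 Antagonism is measured as inhibition of the carbachol-evoked calcium rise in CHO cells transfected with rat M1. Cells are dye-loaded, exposed to compound for 10 min, then stimulated with 100 nM carbachol (EC80).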

[9] = biological target: Muscarinic acetylcholine receptor M1 (Rattus norvegicus) (UniProt P08482); assay: qHTS Assay for Antagonists of Acetylcholine Muscarinic M1 Receptor: Measurement of IP-One Response (AID 944); settings: CHO-M1 cells, IP-One HTRF, antagonist mode; series mostly up to 46.1 µM; further: potency means the concentration at half of the fitted maximal effect; nearly all actives have a fitted effect of over 75% in size
Outline: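 Antagonist mode with rat M1 receptor transfected into CHO cells. Compound is added first for 10 min, carbachol at its EC80 follows for 30 min, and lysis reagents then allow TR-FRET detection of accumulated IP1.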

[10] = biological target: Pyruvate kinase (Leishmania mexicana) (UniProt Q27686); assay: qHTS Validation Assay for Inhibitors of Leishmania Mexicana Pyruvate Kinase (AID 945); settings: purified L. mexicana pyruvate kinase, enzyme activity, E451W mutant enzyme; series mostly up to 57.5 µM
Outline: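 Purified LmPYK (E451W mutant, 0.2 nM) was incubated 1 h at room temperature with 0.5 mM PEP and 0.1 mM ADP in 50 mM imidazole pH 7.2, 50 mM KCl, 7 mM MgCl2; ATP formed was read by PKLight luminescence, normalized to DMSO wells.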

[11] = biological target: Pyruvate kinase PKM (Homo sapiens) (UniProt P14618); assay: qHTS Assay for Activators of Human Muscle Pyruvate Kinase (AID 954; active means well fitted curve in the direction sought with a large enough effect, not every such curve was filed as active); settings: purified human muscle pyruvate kinase, luciferase-coupled luminescence, 1 h; series mostly up to 57.5 µM
Pyruvate kinase PKM (Homo sapiens), sequence (P14618 whole entry, looked up): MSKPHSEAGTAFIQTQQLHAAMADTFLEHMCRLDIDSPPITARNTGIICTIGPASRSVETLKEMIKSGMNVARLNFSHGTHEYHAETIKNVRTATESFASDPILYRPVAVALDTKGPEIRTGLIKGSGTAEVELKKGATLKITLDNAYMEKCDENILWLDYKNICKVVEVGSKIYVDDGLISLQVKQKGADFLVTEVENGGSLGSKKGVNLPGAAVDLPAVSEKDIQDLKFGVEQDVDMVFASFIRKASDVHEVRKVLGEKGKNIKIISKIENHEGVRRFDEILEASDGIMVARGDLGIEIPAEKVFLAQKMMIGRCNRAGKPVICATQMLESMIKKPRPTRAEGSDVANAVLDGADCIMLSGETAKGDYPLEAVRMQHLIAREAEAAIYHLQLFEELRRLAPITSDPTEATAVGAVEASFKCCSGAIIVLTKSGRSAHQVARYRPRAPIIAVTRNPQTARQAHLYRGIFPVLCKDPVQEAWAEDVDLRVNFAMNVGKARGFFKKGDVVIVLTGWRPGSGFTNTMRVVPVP
Outline: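 Screening used highly purified human pyruvate kinase M2 under submaximal activity, with PEP at its Km and ADP below Km. After an hour at room temperature, ATP was read by luciferase luminescence.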

[12] = biological target: Alpha-galactosidase (Coffea arabica) (UniProt Q42656); assay: Counterscreen for Glucocerebrosidase Inhibitors: qHTS Assay for Coffee Bean alpha-Galactosidase at pH 4.5 (AID 957); settings: purified coffee bean alpha-galactosidase, fluorogenic substrate; series mostly up to 76.9 µM
Alpha-galactosidase (Coffea arabica), sequence (Q42656 whole entry, looked up): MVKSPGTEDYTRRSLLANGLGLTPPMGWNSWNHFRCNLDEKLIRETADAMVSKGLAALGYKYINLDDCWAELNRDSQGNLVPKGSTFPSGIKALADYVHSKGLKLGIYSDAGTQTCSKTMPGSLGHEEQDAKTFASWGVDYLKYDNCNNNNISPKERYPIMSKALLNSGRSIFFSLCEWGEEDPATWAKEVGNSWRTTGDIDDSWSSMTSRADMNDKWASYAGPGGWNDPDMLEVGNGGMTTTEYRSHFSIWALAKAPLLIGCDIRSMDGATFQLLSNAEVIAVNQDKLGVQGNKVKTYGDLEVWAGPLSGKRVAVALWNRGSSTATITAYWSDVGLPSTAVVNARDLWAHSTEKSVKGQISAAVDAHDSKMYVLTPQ
Outline: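 Enzyme is added first (2 nM final), then compounds titrated from 0.7 nM to 77 uM, then 80 uM 4-methylumbelliferyl alpha-D-galactopyranoside; after 20 min at room temperature a pH 10 NaOH/glycine stop precedes fluorescence reading at 365/440 nm.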

[13] = biological target: Alpha-galactosidase A (Homo sapiens) (UniProt P06280); assay: Counterscreen for Glucocerebrosidase Inhibitors: qHTS Assay for Human alpha-Galactosidase at pH 4.5 (AID 992); settings: purified enzyme, fluorogenic substrate; series mostly up to 76.9 µM
Alpha-galactosidase A (Homo sapiens), sequence (P06280 whole entry, looked up): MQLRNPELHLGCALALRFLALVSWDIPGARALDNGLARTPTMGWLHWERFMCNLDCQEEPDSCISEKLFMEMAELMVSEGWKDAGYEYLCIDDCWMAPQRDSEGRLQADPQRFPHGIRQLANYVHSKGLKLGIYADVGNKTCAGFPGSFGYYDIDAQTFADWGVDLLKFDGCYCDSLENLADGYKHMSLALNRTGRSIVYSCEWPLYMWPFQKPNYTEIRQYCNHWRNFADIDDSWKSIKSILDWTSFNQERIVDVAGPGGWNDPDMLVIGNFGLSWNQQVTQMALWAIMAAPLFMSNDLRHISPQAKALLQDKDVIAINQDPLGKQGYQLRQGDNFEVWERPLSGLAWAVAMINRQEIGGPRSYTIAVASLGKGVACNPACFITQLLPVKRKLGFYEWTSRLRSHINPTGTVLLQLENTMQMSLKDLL
Outline: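 Each compound is preincubated briefly with 2 nM enzyme before substrate addition (80 uM); plates then sit 20 min at ambient temperature, are quenched with 1M NaOH/1M glycine, and read fluorometrically.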

[14] = biological target: alpha-glucosidase (Oryza sativa, rice) (UniProt Q653V4); assay: Counterscreen for Glucocerebrosidase Inhibitors: qHTS Assay for Rice alpha-Glucosidase at pH 5.0 (AID 997); settings: rice alpha-glucosidase enzyme activity; series mostly up to 76.9 µM
Outline: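 Endpoint fluorogenic assay at pH 5.0: compounds (0.7 nM to 77 uM) titrated against 4 nM rice enzyme and 400 uM 4-MU-alpha-glucoside for 20 min at room temperature; NaOH/glycine stop, read ex 365/em 440 nm, Hill-fitted AC50.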

[15] = biological target: Ubiquitin carboxyl-terminal hydrolase 1 (Homo sapiens) (UniProt O94782); assay: Inhibitors of USP1/UAF1: Pilot qHTS (AID 504865); settings: purified USP1/UAF1, Ub-rhodamine cleavage fluorescence; series mostly up to 114 µM;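 further: rhodamine fluorescence freed from ubiquitin-rhodamine substrate followed over time; top concentration of the series differs between compounds; nearly all actives have a fitted effect of over 35% in size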
Outline: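 Deubiquitinase activity followed as kinetic rhodamine fluorescence release from 150 nM Ub-Rho. 1 nM USP1/UAF1 with compound, after 15 min room-temperature preincubation, in HEPES pH 7.8 buffer containing TCEP, EDTA, BSA and Tween-20.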

[16] = biological target: DNA dC->dU-editing enzyme APOBEC-3G (Homo sapiens) (UniProt Q9HC16); assay: qHTS for inhibitors of Vif-A3G interactions: Validation (AID 588379); settings: Vif-A3G protein interaction assay; series mostly up to 46.1 µM
Outline: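 Yellow fluorescence (Ex 488, Em 500-530) of Vif-coexpressing HeLa A3G-eYFP cells, scanned by Acumen cytometer, reports blocked A3G degradation. Cells plated at 700/well overnight at 37 deg C before compound addition, then a further overnight compound incubation at 37 deg C.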

[17] = biological target: Furin (Homo sapiens) (UniProt P09958); assay: Furin counterscreen qHTS for Zika virus inhibitors (AID 1347149); settings: furin enzymatic counterscreen, fluorogenic substrate; series mostly up to 57.5 µM;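 further: purified recombinant full-length human furin enzyme at 5 nM; fluorescence gain from furin cutting a BOC-RVRR-AMC peptide substrate over 15 min; top concentration of the series differs between compounds; nearly all actives have a fitted effect of over 70% in size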
Outline: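 Counterscreen measures cleavage of 2 microM BOC-RVRR-AMC, below its ~15 microM Km, by 5 nM full-length human furin at pH 7.0 after a 15-min compound preincubation. Inhibition derives from the 15-min fluorescence increase at 37C.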

[18] = Vero cells viability qHTS for Zika virus inhibitors (AID 1347167); settings: cytotoxicity counter-screen (Zika); series mostly up to 45.9 µM
Outline: (§1)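 qHTS titration; 24-48 h compound exposure, 37 degrees C/5% CO2; DMEM, 4% FBS; CellTiter Glo ATP luminescence.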

[19] = HepG2 cells viability qHTS for Zika virus inhibitors (AID 1347168); settings: Zika counter-screen; series mostly up to 45.9 µM
Outline: as §1

[20] = biological target: Cytochrome P450 3A4 (Homo sapiens) (UniProt P08684); assay: qHTS Assay for Activators of Cytochrome P450 3A4 (AID 885); settings: recombinant CYP3A4, Luciferin-PPXE luminescence, 60 min; series mostly up to 57.1 µM; further: nearly all actives have a fitted effect of over 65% in size
Outline: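 Using 20nM recombinant human CYP3A4 in potassium phosphate (200mM), substrate Luciferin-PPXE at 25uM, luminescent luciferin detection followed a 60-min RT NADPH reaction; data scaled to 57 uM ketoconazole.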

Measured: Potency

C=CCN1CCC2(C)c3cc(O)ccc3C[C@H]1[C@H]2C
active: [6] 7.94 µM and 631 nM | [8] 14.1 µM | [9] 17.8 µM and 15.8 µM
inactive: [2] > 46 µM | [3] | [4] | [5] | [7] | [10] | [11] | [12] | [13] | [14] | [15] | [16] | [17] | [18] | [19]
inactive and 31.6 µM (active): [1]

CN1CCc2cc3c(cc2C1C1OC(=O)c2c1ccc1c2OCO1)OCO3 (stereo not drawn)
inactive: [20] | [16]

CC1CCCC(=O)CCC/C=C/c2cc(O)cc(O)c2C(=O)O1 (stereo not drawn)
inactive: [20] | [15]
